# Measured values from PubChem BioAssay (NCI).
# About 79,000 compounds went through this panel and 15% of them were active in at least one assay; those are over-represented in the sample as a whole. A number with no mark means an inactive call. Calls of active or inactive are those of the source. Cut-off read from the data, not from the text of the source: active = growth inhibition above about 70%; inactive = the rest.
# Tests used:
# [1] = NCI Yeast Anticancer Drug Screen. Data for the rad52 strain (AID 147);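 note: 0% = growth of vehicle-treated control cultures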; settings: S. cerevisiae rad52 mutant growth inhibition, stronger effect = higher value
# In short: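 Vehicle-treated cultures served as the reference for growth inhibition of compound-exposed yeast bearing a DNA repair mutation.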
# [2] = NCI Yeast Anticancer Drug Screen. Data for the wt1 strain (AID 149);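 note: 0% = growth of vehicle-treated wt1 cultures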; settings: S. cerevisiae wt1 strain (SPY 50644) growth inhibition, stronger effect = higher value
# In short: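 Growth inhibition read against vehicle controls after compound exposure of the wt1 yeast strain.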
# [3] = NCI Yeast Anticancer Drug Screen. Data for the rad50EPP+ strain (AID 151);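 note: 0% = growth of vehicle-treated control cultures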; settings: S. cerevisiae rad50 mutant strain, stronger effect = higher value
# In short: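 In this screen, rad50EPP+ yeast were exposed to compounds. Growth inhibition was scored against vehicle-treated controls.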
# [4] = NCI Yeast Anticancer Drug Screen. Data for the rad50 strain (AID 155);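 note: 0% = growth of vehicle-only cultures of the same strain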; settings: S. cerevisiae rad50 strain growth inhibition, stronger effect = higher value
# In short: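 Readout: growth inhibition relative to vehicle-treated cultures. Compound exposure was carried out in a genetically defined yeast strain deficient in DNA damage repair.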
# [5] = NCI Yeast Anticancer Drug Screen. Data for the mec2-1 strain (AID 157); settings: S. cerevisiae mec2-1 strain, stronger effect = higher value
# In short: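 Vehicle-treated cultures served as reference for growth inhibition of compound-exposed mec2-1 yeast.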
# [6] = NCI Yeast Anticancer Drug Screen. Data for the rad14 strain (AID 159);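 note: 0% = growth of vehicle-treated control cultures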; settings: S. cerevisiae rad14 strain growth inhibition, stronger effect = higher value
# In short: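 Growth inhibition vs vehicle controls; genetically altered yeast strain (DNA damage repair defect) treated with test compounds.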
# [7] = NCI Yeast Anticancer Drug Screen. Data for the sgs1 mgt1 strain (AID 161);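 note: 0% = growth of cultures given vehicle only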; settings: S. cerevisiae sgs1 mgt1 strain, stronger effect = higher value
# In short: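 Test agents were incubated with a DNA-repair-mutant yeast strain. Growth was then read and compared against vehicle-treated controls.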
# [8] = NCI Yeast Anticancer Drug Screen. Data for the CLN2oe strain (AID 163);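 note: 0% = growth of vehicle-only control cultures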; settings: S. cerevisiae CLN2oe strain, stronger effect = higher value
# In short: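 Inhibition relative to vehicle-treated yeast is reported. Cells: strain with genetic alteration in cell-cycle control, grown with compound.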
# [9] = NCI Yeast Anticancer Drug Screen. Data for the cln2 rad14 strain (AID 165);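 note: 0% = growth equal to vehicle treated cultures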; settings: S. cerevisiae cln2 rad14 strain, stronger effect = higher value
# In short: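 Each compound was tested on cln2 rad14 yeast. Inhibition of growth was calculated against vehicle-exposed controls.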
# [10] = NCI Yeast Anticancer Drug Screen. Data for the bub3 strain (AID 167); settings: S. cerevisiae bub3 mutant strain, stronger effect = higher value
# In short: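 Readout: yeast growth inhibition, expressed relative to vehicle-only wells. The test organism is a mutant strain from a panel with lesions in DNA repair or checkpoint genes.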
# [11] = NCI Yeast Anticancer Drug Screen. Data for the wt2 strain (AID 169);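 note: 0% = growth of vehicle-treated yeast cultures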; settings: S. cerevisiae wt2 strain growth inhibition, stronger effect = higher value
# In short: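 Inhibition of yeast growth was determined after compound treatment, normalised to controls receiving only vehicle.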
# [12] = NCI Yeast Anticancer Drug Screen. Data for the sgs1 strain (AID 173);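 note: 0% = growth of vehicle-only control cultures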; settings: S. cerevisiae sgs1 mutant, stronger effect = higher value
# In short: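 Screen format: yeast with repair or checkpoint alterations, compound exposure, growth read relative to vehicle.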
# [13] = NCI Yeast Anticancer Drug Screen. Data for the mlh1 rad18 strain (AID 175); settings: S. cerevisiae mlh1 rad18 strain growth inhibition, stronger effect = higher value
# In short: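 Vehicle-treated cultures served as the reference for growth inhibition in a yeast strain carrying DNA damage repair alterations exposed to each compound.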
# [14] = NCI Yeast Anticancer Drug Screen. Data for the rad18 strain (AID 177); settings: S. cerevisiae rad18 mutant growth inhibition, stronger effect = higher value
# In short: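 Test articles were incubated with altered yeast defective in DNA damage repair. Results are given as inhibition of growth versus vehicle.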
# [15] = NCI Yeast Anticancer Drug Screen. Data for the mlh1 strain (AID 171);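 note: 0% = growth of vehicle-treated control cultures of the same strain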; settings: S. cerevisiae mlh1 strain growth inhibition, stronger effect = higher value
# In short: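 Vehicle-normalised growth inhibition of a repair- or checkpoint-altered yeast strain following compound treatment.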
# [16] = at 5.0 µM (retest, dose inferred, filed as 0.5)
# [17] = at 50.0 µM (retest, dose inferred, filed as 5.0)
structure (smiles),measurement,setting,value
Cc1ccccc1N=C(NO)c1ccccc1,growth inhibition,[1]; at 1.2 µM,10%
same,growth inhibition,[1]; at 3.7 µM,9%
same,growth inhibition,[1]; at 11.0 µM,22%
same,growth inhibition,[1]; at 33.0 µM,60%
same,growth inhibition,[1]; at 100.0 µM,97% (active)
same,growth inhibition,[2]; at 1.2 µM,0%
same,growth inhibition,[2]; at 3.7 µM,-4%
same,growth inhibition,[2]; at 11.0 µM,-6%
same,growth inhibition,[2]; at 33.0 µM,9%
same,growth inhibition,[2]; at 100.0 µM,93% (active)
same,growth inhibition,[3]; at 1.2 µM,1%
same,growth inhibition,[3]; at 3.7 µM,6%
same,growth inhibition,[3]; at 11.0 µM,15%
same,growth inhibition,[3]; at 33.0 µM,42%
same,growth inhibition,[3]; at 100.0 µM,67%
same,growth inhibition,[4]; at 1.2 µM,8%
same,growth inhibition,[4]; at 3.7 µM,15%
same,growth inhibition,[4]; [16],-141%
same,growth inhibition,[4]; at 11.0 µM,31%
same,growth inhibition,[4]; at 33.0 µM,59%
same,growth inhibition,[4]; [17],33%
same,growth inhibition,[4]; at 50.0 µM,90.6% (active)
same,growth inhibition,[4]; at 100.0 µM,97% (active)
same,growth inhibition,[5]; at 1.2 µM,1%
same,growth inhibition,[5]; at 3.7 µM,0%
same,growth inhibition,[5]; [16],-44%
same,growth inhibition,[5]; at 11.0 µM,-5%
same,growth inhibition,[5]; at 33.0 µM,49%
same,growth inhibition,[5]; [17],14%
same,growth inhibition,[5]; at 50.0 µM,82.8% (active)
same,growth inhibition,[5]; at 100.0 µM,97% (active)
same,growth inhibition,[6]; at 1.2 µM,0%
same,growth inhibition,[6]; at 3.7 µM,-4%
same,growth inhibition,[6]; at 11.0 µM,6%
same,growth inhibition,[6]; at 33.0 µM,29%
same,growth inhibition,[6]; at 100.0 µM,96% (active)
same,growth inhibition,[7]; [16],-61%
same,growth inhibition,[7]; [17],49%
same,growth inhibition,[7]; at 50.0 µM,80% (active)
same,growth inhibition,[8]; at 1.2 µM,-3%
same,growth inhibition,[8]; at 3.7 µM,-5%
same,growth inhibition,[8]; at 11.0 µM,-2%
same,growth inhibition,[8]; at 33.0 µM,20%
same,growth inhibition,[8]; at 100.0 µM,95% (active)
same,growth inhibition,[9]; [16],-56%
same,growth inhibition,[9]; [17],20%
same,growth inhibition,[9]; at 50.0 µM,74.2% (active)
same,growth inhibition,[10]; at 1.2 µM,3%
same,growth inhibition,[10]; at 3.7 µM,-1%
same,growth inhibition,[10]; [16],-67%
same,growth inhibition,[10]; at 11.0 µM,-5%
same,growth inhibition,[10]; at 33.0 µM,5%
same,growth inhibition,[10]; [17],37%
same,growth inhibition,[10]; at 50.0 µM,76.8% (active)
same,growth inhibition,[10]; at 100.0 µM,94% (active)
same,growth inhibition,[11]; at 1.2 µM,-3%
same,growth inhibition,[11]; at 3.7 µM,-3%
same,growth inhibition,[11]; at 11.0 µM,-4%
same,growth inhibition,[11]; at 33.0 µM,20%
same,growth inhibition,[11]; at 100.0 µM,94% (active)
same,growth inhibition,[12]; at 1.2 µM,1%
same,growth inhibition,[12]; at 3.7 µM,6%
same,growth inhibition,[12]; at 11.0 µM,15%
same,growth inhibition,[12]; at 33.0 µM,62%
same,growth inhibition,[12]; at 100.0 µM,98% (active)
same,growth inhibition,[13]; [16],-122%
same,growth inhibition,[13]; [17],29%
same,growth inhibition,[13]; at 50.0 µM,92.9% (active)
same,growth inhibition,[14]; at 1.2 µM,1%
same,growth inhibition,[14]; at 3.7 µM,2%
same,growth inhibition,[14]; at 11.0 µM,11%
same,growth inhibition,[14]; at 33.0 µM,35%
same,growth inhibition,[14]; at 100.0 µM,96% (active)
CCCCc1ccc(-n2c(C)c(COC(=O)NC)c(COC(=O)NC)c2C)cc1,growth inhibition,[1]; at 1.2 µM,-40%
same,growth inhibition,[1]; at 3.7 µM,-10%
same,growth inhibition,[1]; at 11.0 µM,5%
same,growth inhibition,[1]; at 33.0 µM,98% (active)
same,growth inhibition,[1]; at 100.0 µM,93% (active)
same,growth inhibition,[2]; at 1.2 µM,-48%
same,growth inhibition,[2]; at 3.7 µM,-44%
same,growth inhibition,[2]; at 11.0 µM,-13%
same,growth inhibition,[2]; at 33.0 µM,99% (active)
same,growth inhibition,[2]; at 100.0 µM,91% (active)
same,growth inhibition,[3]; at 1.2 µM,-18%
same,growth inhibition,[3]; at 3.7 µM,-13%
same,growth inhibition,[3]; at 11.0 µM,-6%
same,growth inhibition,[3]; at 33.0 µM,90% (active)
same,growth inhibition,[3]; at 100.0 µM,92% (active)
same,growth inhibition,[4]; at 1.2 µM,-36%
same,growth inhibition,[4]; at 3.7 µM,-30%
same,growth inhibition,[4]; [16],19%
same,growth inhibition,[4]; at 11.0 µM,31%
same,growth inhibition,[4]; at 33.0 µM,93% (active)
same,growth inhibition,[4]; [17],95% (active)
same,growth inhibition,[4]; at 50.0 µM,90.6% (active)
same,growth inhibition,[4]; at 100.0 µM,90% (active)
same,growth inhibition,[6]; at 1.2 µM,-29%
same,growth inhibition,[6]; at 3.7 µM,-11%
same,growth inhibition,[6]; at 11.0 µM,89% (active)
same,growth inhibition,[6]; at 33.0 µM,97% (active)
same,growth inhibition,[6]; at 100.0 µM,89% (active)
same,growth inhibition,[7]; [16],26%
same,growth inhibition,[7]; [17],57%
same,growth inhibition,[7]; at 50.0 µM,88.5% (active)
same,growth inhibition,[8]; at 1.2 µM,-23%
same,growth inhibition,[8]; at 3.7 µM,-1%
same,growth inhibition,[8]; at 11.0 µM,5%
same,growth inhibition,[8]; at 33.0 µM,97% (active)
same,growth inhibition,[8]; at 100.0 µM,94% (active)
same,growth inhibition,[9]; [16],21%
same,growth inhibition,[9]; [17],-28%
same,growth inhibition,[9]; at 50.0 µM,81.5% (active)
same,growth inhibition,[10]; at 1.2 µM,-36%
same,growth inhibition,[10]; at 3.7 µM,-39%
same,growth inhibition,[10]; [16],11%
same,growth inhibition,[10]; at 11.0 µM,56%
same,growth inhibition,[10]; at 33.0 µM,99% (active)
same,growth inhibition,[10]; [17],4%
same,growth inhibition,[10]; at 50.0 µM,85.5% (active)
same,growth inhibition,[10]; at 100.0 µM,88% (active)
same,growth inhibition,[11]; at 1.2 µM,-24%
same,growth inhibition,[11]; at 3.7 µM,-10%
same,growth inhibition,[11]; at 11.0 µM,5%
same,growth inhibition,[11]; at 33.0 µM,98% (active)
same,growth inhibition,[11]; at 100.0 µM,94% (active)
same,growth inhibition,[15]; at 1.2 µM,-39%
same,growth inhibition,[15]; at 3.7 µM,-18%
same,growth inhibition,[15]; at 11.0 µM,83% (active)
same,growth inhibition,[15]; at 33.0 µM,97% (active)
same,growth inhibition,[15]; at 100.0 µM,87% (active)
same,growth inhibition,[12]; at 1.2 µM,-3%
same,growth inhibition,[12]; at 3.7 µM,-2%
same,growth inhibition,[12]; at 11.0 µM,47%
same,growth inhibition,[12]; at 33.0 µM,98% (active)
same,growth inhibition,[12]; at 100.0 µM,91% (active)
same,growth inhibition,[13]; [16],18%
same,growth inhibition,[13]; [17],98% (active)
same,growth inhibition,[13]; at 50.0 µM,91.2% (active)
same,growth inhibition,[14]; at 1.2 µM,-27%
same,growth inhibition,[14]; at 3.7 µM,-1%
same,growth inhibition,[14]; at 11.0 µM,59%
same,growth inhibition,[14]; at 33.0 µM,95% (active)
same,growth inhibition,[14]; at 100.0 µM,77% (active)
